Compounds with a hit are over-represented: about 4.2% of the library has one in this group of screens.
TRPV1 potentiator: potentiators of human vanilloid receptor 1 (TRPV1). Q8NER1. TRPV1-expressing cells, Fluo-8 calcium influx, capsaicin EC20 potentiation. potentiation, % at 8.33 µM. 320,000 tested, 0.02% active. AID 540277; in the data active = potentiation above about 80%; also: 0% is about no effect
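TRPV1-expressing cells were cultured overnight at 35.5C and loaded with Fluo-8 calcium dye for 40 to 90 min at room temperature. After a 10 s baseline, compound was added and calcium influx was read kinetically for 3 min (ex 480/em 520 nm).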
D1 potentiator: potentiators of human D1 dopamine receptor; P21728; HEK293 TREx D1 cells, calcium flux, dopamine EC20 potentiation; potentiation, % at 10 µM; 360,000 tested, 0.036% active; AID 504651; in the data active = potentiation above about 30%; also: 0% is about no effect
Target sequence (P21728 whole entry, looked up): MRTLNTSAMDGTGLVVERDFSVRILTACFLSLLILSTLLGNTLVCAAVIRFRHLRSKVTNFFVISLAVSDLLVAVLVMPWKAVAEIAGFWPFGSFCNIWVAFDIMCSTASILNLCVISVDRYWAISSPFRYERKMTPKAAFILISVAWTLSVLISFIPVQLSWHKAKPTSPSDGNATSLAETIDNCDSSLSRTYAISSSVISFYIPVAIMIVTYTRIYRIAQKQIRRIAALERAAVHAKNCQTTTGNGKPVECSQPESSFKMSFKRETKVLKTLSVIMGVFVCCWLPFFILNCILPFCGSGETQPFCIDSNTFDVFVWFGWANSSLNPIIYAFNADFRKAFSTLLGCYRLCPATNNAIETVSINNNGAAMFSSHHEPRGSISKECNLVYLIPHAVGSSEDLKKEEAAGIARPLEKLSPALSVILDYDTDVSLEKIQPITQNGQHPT
D1 ag: agonists of human D1 dopamine receptor; 360,000 tested, 1% active; activation, % at 2 µM; AID 504660; P21728; HEK293 T-REx D1 cells, calcium flux, agonist mode; in the data active = activation above about 30%; also: 0% is about no effect
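Tetracycline-induced HEK293 TREx D1 cells, force-coupled to calcium signalling, were dye-loaded with a no-wash calcium kit. Compound was pin-added after a 10 s baseline. Fluorescence was read kinetically at 1 cycle/s for 180 s, with calcium rises flagged as agonism.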
D1 antagonist: blocks dopamine activation of the human D1 receptor | 360,000 tested, 3.2% active | HEK293 TREx D1 cells, calcium flux, dopamine EC80; hits give low values | activity change, negative = inhibition, % at 10 µM | P21728; in the data active = activity change below about -30%; also: % is scaled to controls: 0 for no effect and ±100 for the full control effect
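Cells carrying a force-coupled, tetracycline-inducible human D1 receptor report calcium flux. Each well gets a 10 s baseline, compound with 180 s monitoring, then an EC80 dopamine stimulus with a second 180 s kinetic read.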
TRPV1 ag: agonists of human vanilloid receptor 1 (TRPV1); Q8NER1; TRPV1-expressing cells, Fluo-8 calcium influx, agonist mode; activation, % at 8.33 µM; 320,000 tested, 0.19% active; AID 540275; in the data active = activation above about 80%; also: 0% is about no effect
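TRPV1-expressing cells were cultured overnight at 35.5C and loaded with Fluo-8 calcium dye for 40 to 90 min at room temperature. After a 10 s baseline, compound was added and calcium influx was read kinetically for 3 min (ex 480/em 520 nm).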
Starred values were filed as active, the others as inactive; ! = a repeat was not active.

For O=C(NCc1ccc(F)cc1)C1CCCN(C(=O)Nc2ccccc2)C1 (stereo not given) the results were TRPV1 potentiator 0.6, D1 potentiator -0.2, D1 ag 1.2, D1 antagonist 9.3 and TRPV1 ag -0.5.
`Cc1sc(C2C(C#N)=C(N)N(c3ccc(Cl)cc3)C3=C2C(=O)CCC3)cc1CN1CCOCC1` (stereo not given) gave D1 potentiator -0.3, D1 ag 2.2 and D1 antagonist -1.7.
For CNC(=S)N(C)/N=C1/C(=O)N(Cc2c(Cl)cccc2Cl)c2ccccc21 the results were TRPV1 potentiator 12.4, D1 potentiator -3.6, D1 ag 6.1, D1 antagonist -34.3* and TRPV1 ag inconclusive.
For NC(N)=NC(N)=Nc1cccc2ccccc12 the results were TRPV1 potentiator 6.7, D1 potentiator 1.2, D1 ag 1.1, D1 antagonist -10.1 and TRPV1 ag -3.1.
`CC1=C(C(=O)N2CCOCC2)C(c2ccc(OC(F)F)cc2)NC(=S)N1c1ccccc1` (stereo not given) gave TRPV1 potentiator -0.5, D1 potentiator -5.7, D1 ag 0.2 and TRPV1 ag 5.5.
Screening Cc1ccc(NC(=O)C(c2ccccc2)C2CCCC2)cc1 (stereo not given) returned TRPV1 potentiator -11.9, D1 potentiator -10.3, D1 ag 6.6, D1 antagonist -34.4* and TRPV1 ag inconclusive.
COc1ccc(OC)c(NC(=O)c2sc3nc(Cc4ccccc4)cc(C(F)(F)F)c3c2N)c1 was read as TRPV1 potentiator 4.4, D1 potentiator -7.5, D1 ag 3.3, D1 antagonist -0.1 and TRPV1 ag 4.1.
Screening Cc1cccc(-c2noc(-c3ccccc3OCC(=O)Nc3ccc([N+](=O)[O-])cc3)n2)c1 returned D1 potentiator 1.1, D1 ag -0.7 and D1 antagonist -26.2.
Screening O=C(CC1NCCNC1=O)Nc1ccc(Cl)c(Cl)c1 (stereo not given) returned TRPV1 potentiator 5.8, D1 potentiator 1.3, D1 ag 1.7, D1 antagonist 20.9 and TRPV1 ag 0.9.
CC(=O)Nc1ccc(C(=O)Nc2ccc3c(c2)OCO3)cc1 was read as TRPV1 potentiator -14.1, D1 potentiator -1.4, D1 ag 3.4, D1 antagonist -30.6* and TRPV1 ag -1.3.
CCC(C(=O)Nc1cc(OC)c(NC(=O)c2ccccc2)cc1OC)c1ccccc1 (stereo not given) was read as TRPV1 potentiator -5.8, D1 potentiator -1.2, D1 ag 7.1, D1 antagonist -6.2 and TRPV1 ag 18.3.
For CC(C)OC(=O)CSc1nc2ncc(Cl)cc2[nH]1 the results were TRPV1 potentiator -1.5, D1 potentiator -4.8, D1 ag 2.1, D1 antagonist -30.3* and TRPV1 ag 0.5.
Screening COc1cc(Cl)c(NC(=O)c2cc(CN3CCCC3)on2)c(OC)c1 returned D1 potentiator -2.0, D1 ag -1.7 and D1 antagonist -23.8.
Screening CC(=O)Nc1cccc(C(=O)NCc2ccc3c(c2)CCN3C(C)=O)c1 returned D1 potentiator 0.0, D1 ag 1.5 and D1 antagonist -6.9.
N#Cc1ccccc1NC(=O)C(=O)NCCc1csc2nc(-c3cccc(F)c3)nn12 was read as D1 potentiator -1.1, D1 ag 3.8 and D1 antagonist -10.9.
`CC(C)CN1CCC(=O)N([C@H](CSc2ccc(Br)cc2)Cc2ccccc2)CC1` gave TRPV1 potentiator -15.1, D1 potentiator 2.6, D1 ag 9.3, D1 antagonist -50.3* and TRPV1 ag 25.1.
For Cc1oc(-c2cccc(Cl)c2)nc1Cn1c(SCc2ccc(F)cc2)nc2cccnc21 the results were D1 potentiator 1.6, D1 ag 7.0 and D1 antagonist 11.4.
`O=C(COc1ccc2oc(-c3ccccc3)cc(=O)c2c1)NCc1ccco1` gave TRPV1 potentiator -6.1, D1 potentiator -0.8, D1 ag 1.7, D1 antagonist 1.2 and TRPV1 ag 1.7.
`Cc1cc2c(s1)c1cnn(Cc3ccc(F)cc3Cl)c(=O)c1n2C` gave D1 potentiator 2.4, D1 ag 3.8 and D1 antagonist -5.0.
CN(C)CCNc1ncnc2c1sc1nc(-c3ccccc3)c3c(c12)CCCC3 was read as TRPV1 potentiator 4.6, D1 potentiator -21.8, D1 ag 13.8, D1 antagonist -79.7* and TRPV1 ag 7.9.
`Cc1cccc(CCNC(=O)C2CCCN(S(=O)(=O)c3ccc4c(c3)oc(=O)n4C)C2)c1` (stereo not given) gave D1 potentiator -3.1, D1 ag -1.3 and D1 antagonist -50.2*.
`Cc1cccc(C)c1Nc1c(-c2ccc(Cl)s2)nc2ncccn12` gave D1 potentiator 0.1, D1 ag 8.6 and D1 antagonist 5.6.
Screening CCc1ccc(S(=O)(=O)NCCc2csc(-c3ccccc3)n2)s1 returned TRPV1 potentiator inconclusive, D1 potentiator -11.8, D1 ag 17.4, D1 antagonist -24.6 and TRPV1 ag -1.2.
Screening COc1ccccc1CNc1ncc(-c2ccc(F)cc2)n1C returned TRPV1 potentiator 1.1, D1 potentiator -8.3, D1 ag 5.6, D1 antagonist -62.2* and TRPV1 ag 5.0.
For Cc1ccc(NC(=O)c2ccc(C)cc2)cc1 the results were TRPV1 potentiator 5.1, D1 potentiator -4.0, D1 ag -0.7, D1 antagonist -1.0 and TRPV1 ag 80.9*.
COc1cc(C(=O)NCCCN2CCCC2=O)ccc1OCc1ccc(Cl)cc1Cl was read as TRPV1 potentiator 6.6, D1 potentiator -10.1, D1 ag 38.3*, D1 antagonist -16.3 and TRPV1 ag 0.5.
For Cc1ccccc1OCC(O)Cn1c(=N)n(Cc2ccccc2)c2ccccc21 (stereo not given) the results were TRPV1 potentiator 13.8, D1 potentiator -16.0, D1 ag 44.8*, D1 antagonist -37.7* and TRPV1 ag 4.8.
Screening CCCn1c(N2CCN(C(=O)Nc3ccc(Cl)cc3)CC2)nc2ccccc21 returned TRPV1 potentiator 3.3, D1 potentiator -5.1, D1 ag 2.1, D1 antagonist 4.6 and TRPV1 ag 80.9*.
`COc1ccc(NC(=O)c2ccco2)cc1NC(=O)COc1ccccc1` gave TRPV1 potentiator -13.3, D1 potentiator -0.7, D1 ag 3.0, D1 antagonist -7.4 and TRPV1 ag inconclusive.
Screening COc1ccc(/C=N/NC(=O)c2nc(-c3ccccc3)n(-c3ccccc3)n2)c(O)c1 returned TRPV1 potentiator 21.3, D1 potentiator -7.8, D1 ag 8.4, D1 antagonist -60.5* and TRPV1 ag 0.5.
For CC1CCCC(NC(=O)CN2CCN(S(=O)(=O)c3cccs3)CC2)C1C (stereo not given) the results were TRPV1 potentiator -20.3, D1 potentiator -10.8, D1 ag 2.2, D1 antagonist -41.6* and TRPV1 ag 5.8.
Screening COC1=C/C(=C/c2c(N)n3nc(CC(=O)N4CCCCC4)sc3nc2=O)C=CC1=O returned TRPV1 potentiator -7.5, D1 potentiator -5.0, D1 ag 21.6, D1 antagonist -4.0 and TRPV1 ag 4.8.

Source: PubChem
